Unmarked numbers belong to inactive results. The rule behind the calls is not given here.
What follows are compounds tested on HIV-1 nucleocapsid protein NCp7 (binding to TG oligonucleotide) (assay: HIV Nucleocapsid (AID 346;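 note: potency is for inhibitors that block NC binding and lower polarization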)). Settings: HIV-1 NC / fluorescein-TGTGTGTG probe, fluorescence polarization.
Summary of the method: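 Fluorescence polarization readout: labelled TG4xF oligo (10 nM) with 100 nM nucleocapsid protein, high-salt (250mM NaCl) Hepes pH 7.5 buffer containing zinc and fresh reducing agents. Compounds added by pin tool; incubation 1 hr, room temperature.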
For COCCNc1ncnc2ccc(-c3cccc(OC)c3)cc12, the Potency was over 20 µM. With CN(Cc1ccco1)c1ncnc2ccc(-c3ccccc3Cl)cc12 the Potency was over 20 µM. Compound COC(=O)N1CCC[C@@]2(CCN(C(c3ccccc3)c3ccccc3)C2)C1 has a Potency of over 20 µM. COc1cccc(-c2nccc(NCc3ccc(OC)cc3OC)n2)c1 gave a Potency of over 20 µM. Compound Cc1cnc(CNc2ncnc3ccc(-c4cccc(NS(C)(=O)=O)c4)cc23)cn1 has a Potency of over 20 µM. CN(C)c1ccc(-c2nc(N(C)C)c3ccccc3n2)cc1 showed a Potency of over 20 µM. FC(F)(F)c1ccccc1-c1ccc2ncnc(NCCN3CCOCC3)c2c1 showed a Potency of over 20 µM. Cc1cnc(CNc2nc(-c3ccc(N(C)C)cc3)nc3ccccc23)cn1 gave a Potency of over 20 µM. For CCNc1ncc2nc(-c3ccc(Cl)cc3)c(=O)n(-c3ccc(OC)cc3)c2n1, the Potency was over 4 µM. With COC(=O)N1CCC2(CC1)CCN(C(c1ccccc1)c1ccccc1)CC2 the Potency was over 20 µM. CN1CCN(c2ncc3nc(-c4cccs4)c(=O)n(Cc4ccc(F)cc4)c3n2)CC1 was tested, and the Potency was over 4 µM. O=C(c1ccco1)N1CCC2(CCCN(C(c3ccccc3)c3ccccc3)C2)CC1 was tested, and the Potency was over 20 µM. With COCCn1c(=O)c(CCc2ccccc2)nc2cnc(N3CCNCC3)nc21 the Potency was over 20 µM. For CC(C)CN1CCC2(CC1)CCN(C(=O)c1cccn1C)CC2, the Potency was over 20 µM. COCCn1c(=O)c(-c2ccc(OC)cc2)nc2cnc(N3CCN(C)CC3)nc21 gave a Potency of over 20 µM. Compound O=C(c1cc(C(F)(F)F)cc(C(F)(F)F)c1)N1CCC2(CC1)CCN(c1ccccn1)CC2 has a Potency of over 20 µM. COc1ccc2[nH]cc(CCNc3nc(-c4ccccc4CN(C)C)nc4ccccc34)c2c1 was tested, and the Potency was over 20 µM. With COc1ccc(Oc2ncc3nc(-c4cc(F)cc(F)c4)c(=O)n(CCC#N)c3n2)cc1 the Potency was over 20 µM. CC(=O)NCCNc1nc(-c2ccc(C(=O)N(C)C)cc2)nc2ccccc12 was tested, and the Potency was over 20 µM. COc1ccc(NC(=O)N2CC3(CCN(C(=O)c4cnccn4)CC3)C2)cc1 gave a Potency of over 20 µM. O=C(c1ccco1)N1CCC2(CCCN(Cc3ccncc3)C2)CC1 gave a Potency of over 20 µM. With CNc1nc(-c2ccc3c(c2)OCO3)nc2ccccc12 the Potency was over 20 µM. In the case of CN1CCN(c2ncc3nc(CCc4ccccc4)c(=O)n(CCc4ccccc4)c3n2)CC1, the Potency is reported as over 20 µM. CN1CCN(c2ncc3nc(-c4cccc(C#N)c4)c(=O)n(CCC#N)c3n2)CC1 was tested, and the Potency was over 20 µM. Work on COc1ccc(-n2c(=O)c(-c3cccs3)nc3cnc(Oc4ccccc4)nc32)cc1 yielded a Potency of over 4 µM. CS(=O)(=O)Nc1cccc(-c2ccc3ncnc(Nc4ccc(F)cc4)c3c2)c1 was tested, and the Potency was over 20 µM. COCCn1c(=O)c(-c2cccs2)nc2cnc(Nc3ccccc3)nc21 was tested, and the Potency was over 20 µM. N#CCCn1c(=O)c(-c2ccccc2)nc2cnc(Nc3ccccc3)nc21 was tested, and the Potency was over 20 µM. O=C(c1csnn1)N1CCC2(CCCN(c3ncccn3)C2)CC1 showed a Potency of over 20 µM. For c1cncc(CNc2ncncc2-c2ccoc2)c1, the Potency was over 20 µM. In the case of CNc1nc(-c2cccc(C#N)c2)nc2ccccc12, the Potency is reported as over 20 µM. With c1ccc(CNc2cc(-c3ccoc3)ncn2)cc1 the Potency was over 20 µM. Work on COCC(=O)N1CCC2(CC1)CCN(C(=O)Nc1ccc(OC)cc1)CC2 yielded a Potency of over 20 µM. In the case of COc1ccccc1CNc1ncncc1-c1cccc(C#N)c1, the Potency is reported as over 20 µM. In the case of O=c1cnc2cnc(Oc3cccc(Cl)c3)nc2n1Cc1ccc(F)cc1, the Potency is reported as over 20 µM. COc1ncc2nc(C)c(=O)n(C[C@H]3CCCO3)c2n1 showed a Potency of over 20 µM. With COc1cccc(Cn2c(=O)c(-c3ccc(Cl)cc3)nc3cnc(N4CCN(C)CC4)nc32)c1 the Potency was over 20 µM. For CN(C)c1ncc2nc(-c3cccs3)c(=O)n(CCc3ccccc3)c2n1, the Potency was over 20 µM. COCCn1c(=O)c(-c2ccc(F)cc2)nc2cncnc21 showed a Potency of over 20 µM. Compound CN1CC[C@@]2(CCCN(C(=O)c3cccn3C)C2)C1 has a Potency of over 20 µM.

— PubChem BioAssay (NCATS)
Potency is the fitted concentration of half-maximal effect.
